Results from ChEMBL document CHEMBL5308504, “Tm Shift (DSF) assay results for EUbOPEN Chemogenomics Library” (2023).
“And” between values parts separate entries of the source, which are not always exact repeats. Equal values may be shown once.

How the values were obtained:
Conditions in all cases: Compound concentration 20.0 uM, Protein concentration 2.0 uM, Result type QC Liability
[1] = target: Tyrosine-protein kinase ABL1 (Homo sapiens) (UniProt P00519)
[2] = target: Cyclin-dependent kinase 2 (Homo sapiens) (UniProt P24941)
[3] = target: Casein kinase I isoform delta (Homo sapiens) (UniProt P48730)
[4] = target: Glycogen synthase kinase-3 beta (Homo sapiens) (UniProt P49841)
[5] = target: Mitogen-activated protein kinase 1 (Homo sapiens) (UniProt P28482)
[6] = target: T1, Aurora kinase A (Homo sapiens) (UniProt O14965)
T1 sequence (whole entry): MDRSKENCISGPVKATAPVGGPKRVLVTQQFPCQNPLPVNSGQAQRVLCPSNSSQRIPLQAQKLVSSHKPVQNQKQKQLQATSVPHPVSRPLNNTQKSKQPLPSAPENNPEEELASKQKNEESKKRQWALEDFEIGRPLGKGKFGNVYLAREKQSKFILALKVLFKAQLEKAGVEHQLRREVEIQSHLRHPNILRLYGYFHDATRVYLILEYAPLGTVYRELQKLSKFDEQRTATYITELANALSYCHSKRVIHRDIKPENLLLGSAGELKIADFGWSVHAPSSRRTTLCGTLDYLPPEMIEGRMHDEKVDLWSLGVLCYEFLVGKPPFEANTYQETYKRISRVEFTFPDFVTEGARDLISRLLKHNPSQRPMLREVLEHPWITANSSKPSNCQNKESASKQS

Sequence of Tyrosine-protein kinase ABL1 (Homo sapiens) (P00519 whole entry): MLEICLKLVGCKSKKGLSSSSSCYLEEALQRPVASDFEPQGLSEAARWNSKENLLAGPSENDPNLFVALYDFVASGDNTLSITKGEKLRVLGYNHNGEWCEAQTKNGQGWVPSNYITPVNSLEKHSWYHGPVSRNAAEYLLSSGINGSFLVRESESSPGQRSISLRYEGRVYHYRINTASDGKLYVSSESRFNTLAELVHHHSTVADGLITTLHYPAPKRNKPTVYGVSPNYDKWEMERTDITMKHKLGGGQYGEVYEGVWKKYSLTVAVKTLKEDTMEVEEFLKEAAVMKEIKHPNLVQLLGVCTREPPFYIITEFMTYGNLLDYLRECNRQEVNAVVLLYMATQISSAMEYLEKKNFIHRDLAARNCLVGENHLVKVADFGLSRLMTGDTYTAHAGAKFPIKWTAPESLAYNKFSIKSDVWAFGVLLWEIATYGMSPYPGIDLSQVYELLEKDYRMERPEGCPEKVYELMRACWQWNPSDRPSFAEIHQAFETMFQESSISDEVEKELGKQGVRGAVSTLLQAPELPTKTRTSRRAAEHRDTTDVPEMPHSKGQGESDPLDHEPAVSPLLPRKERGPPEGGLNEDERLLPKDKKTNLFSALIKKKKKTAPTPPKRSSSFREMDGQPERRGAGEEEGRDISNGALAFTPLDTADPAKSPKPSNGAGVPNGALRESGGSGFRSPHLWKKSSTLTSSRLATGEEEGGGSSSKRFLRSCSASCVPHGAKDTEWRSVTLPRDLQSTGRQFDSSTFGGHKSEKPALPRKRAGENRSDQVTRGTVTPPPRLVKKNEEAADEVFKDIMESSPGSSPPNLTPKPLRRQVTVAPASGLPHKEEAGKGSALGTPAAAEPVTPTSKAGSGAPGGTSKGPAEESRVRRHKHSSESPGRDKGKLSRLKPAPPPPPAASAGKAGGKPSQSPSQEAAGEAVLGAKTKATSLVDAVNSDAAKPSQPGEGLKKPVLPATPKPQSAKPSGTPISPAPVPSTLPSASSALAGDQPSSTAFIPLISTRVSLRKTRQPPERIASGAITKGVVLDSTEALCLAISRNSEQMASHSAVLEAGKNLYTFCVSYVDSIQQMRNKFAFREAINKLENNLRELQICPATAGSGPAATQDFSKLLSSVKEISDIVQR
Sequence of Casein kinase I isoform delta (Homo sapiens) (P48730 whole entry, looked up, canonical isoform): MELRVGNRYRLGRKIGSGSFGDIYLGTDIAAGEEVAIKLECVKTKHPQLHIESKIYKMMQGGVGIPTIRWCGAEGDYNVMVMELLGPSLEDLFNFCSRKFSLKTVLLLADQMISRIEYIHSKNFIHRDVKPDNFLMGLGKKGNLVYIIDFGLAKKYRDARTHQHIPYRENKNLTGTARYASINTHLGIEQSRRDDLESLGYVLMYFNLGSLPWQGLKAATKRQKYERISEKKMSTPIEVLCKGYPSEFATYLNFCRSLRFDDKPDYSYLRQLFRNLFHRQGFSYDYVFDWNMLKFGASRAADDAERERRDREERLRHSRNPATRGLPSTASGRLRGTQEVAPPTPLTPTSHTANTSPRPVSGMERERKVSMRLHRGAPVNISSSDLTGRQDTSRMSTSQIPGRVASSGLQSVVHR
Sequence of Mitogen-activated protein kinase 1 (Homo sapiens) (P28482 whole entry): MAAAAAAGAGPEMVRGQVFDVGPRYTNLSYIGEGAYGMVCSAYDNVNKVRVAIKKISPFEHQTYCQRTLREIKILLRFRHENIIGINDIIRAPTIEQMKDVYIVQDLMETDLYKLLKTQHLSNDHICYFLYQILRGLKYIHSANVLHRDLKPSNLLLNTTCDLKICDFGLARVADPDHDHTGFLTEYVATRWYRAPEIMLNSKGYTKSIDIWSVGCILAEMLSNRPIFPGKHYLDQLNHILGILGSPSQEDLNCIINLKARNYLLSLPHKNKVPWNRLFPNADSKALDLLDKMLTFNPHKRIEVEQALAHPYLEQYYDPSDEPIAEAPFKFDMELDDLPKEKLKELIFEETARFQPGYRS
Sequence of Glycogen synthase kinase-3 beta (Homo sapiens) (P49841 whole entry, looked up): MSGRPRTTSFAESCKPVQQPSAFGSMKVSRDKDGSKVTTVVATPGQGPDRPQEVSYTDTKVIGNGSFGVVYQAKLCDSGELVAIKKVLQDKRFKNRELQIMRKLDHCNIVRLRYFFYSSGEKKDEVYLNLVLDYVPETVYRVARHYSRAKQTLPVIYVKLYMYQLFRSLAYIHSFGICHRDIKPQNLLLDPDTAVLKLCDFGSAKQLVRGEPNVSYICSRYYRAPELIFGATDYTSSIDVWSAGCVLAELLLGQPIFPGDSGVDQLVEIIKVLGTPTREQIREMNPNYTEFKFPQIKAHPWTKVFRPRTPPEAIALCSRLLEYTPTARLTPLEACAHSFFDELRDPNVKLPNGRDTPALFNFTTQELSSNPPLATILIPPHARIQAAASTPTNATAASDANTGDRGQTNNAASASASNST

Structure (SMILES)	ΔTm [1]	ΔTm [2]	ΔTm [3]	ΔTm [4]	ΔTm [5]	ΔTm [6]
COc1cc(N2CCN(C)CC2)ccc1Nc1ncc2c(n1)N(C)c1ccccc1C(=O)N2CC(F)(F)F	0.67 °C	-0.65 °C	0.47 °C	-0.83 °C	0.11 °C	0.18 °C
COc1ccccc1S(=O)(=O)Nc1ccc2c(c1)CN(C)C(=O)N2	0.09 °C	1.13 °C	0.79 °C	-0.57 °C	0.21 °C	-0.1 °C
CC(C)C[C@H](NC(=O)[C@@H](O)[C@H](N)Cc1ccccc1)C(=O)O	-0.05 °C	1.32 °C	0.13 °C	0.33 °C	0.15 °C	-0.07 °C
COc1cc2ncnc(N[C@H](C)c3ccccc3)c2cc1OC1CCN(S(C)(=O)=O)CC1	1.29 °C	0.54 °C	0.38 °C	0.09 °C	0.1 °C	0.05 °C
N#C/C(=C\c1ccc(O)c(O)c1)C(=O)OCCc1cccs1	2.18 °C	1.1 °C	2.15 °C	0.01 °C	0.37 °C	4.16 °C
O=C(N[C@H]1CCC[C@H](CO)C1)C1CCN(c2nc3cc(Cl)c(-c4ccc(Cl)cc4)cc3o2)CC1	1.38 °C	-3.19 °C	-6.76 °C	1.1 °C	-10.4 °C	-2.13 °C
CN1C(=O)c2ccccc2N(C)c2nc(Nc3cnn(C4CCNCC4)c3)ncc21	9.76 °C	1.04 °C	0.9 °C	0.14 °C	0.53 °C	16.4 °C
CC(=O)N1CCC(c2ccc(C(=O)NC(=N)N)cc2C(F)(F)F)CC1	-0.81 °C	0.95 °C	0.37 °C	-0.64 °C	0.32 °C	0.44 °C
Cc1ccc2c(NS(=O)(=O)c3ccccc3Cl)cccc2c1Oc1ncccc1-c1ccnc(N[C@H]2CCCNC2)n1	1.79 °C	0.86 °C	0.45 °C	-0.76 °C	-1.3 °C	1.28 °C
CCNC1=N[C@@H]2[C@@H](O)[C@H](O)[C@@H](CO)O[C@@H]2S1	0.07 °C	0.73 °C	0.01 °C	-0.6 °C	0.28 °C	-0.73 °C
Nc1ncnc2[nH]c(-c3ccccc3)nc12	3.48 °C	0.92 °C	0.73 °C	1.04 °C	0.38 °C	0.6 °C
Cc1nc(-c2ccc(C(F)(F)F)cc2)sc1C(=O)NCc1ccc(OC(C)(C)C(=O)O)cc1	0.61 °C	0.76 °C	0.63 °C	-0.64 °C	0.34 °C	0.59 °C
COc1cc2ncnc(Nc3ccc4c(cnn4Cc4ccccc4)c3)c2cc1OC	-2.25 °C	-2.73 °C	0.02 °C	-2.74 °C	-0.38 °C	0.63 °C
CCN(CC)C(=O)C1CN2CCc3cc(OC)c(OC)cc3C2CC1OC(C)=O (stereo not given)	-0.43 °C	0.69 °C	-0.03 °C	-1.02 °C	0.11 °C	-0.04 °C
CSc1ccc(C(=O)/C=C/c2cc(C)c(OC(C)(C)C(=O)O)c(C)c2)cc1	1.1 °C	0.59 °C	0.61 °C	0.69 °C	0.07 °C	4.96 °C
CN(C)C(=O)Cn1cc(-c2nc([C@@](C)(c3ccc(-c4cnc(N)nc4)cc3)C3CC3)no2)cn1	1.32 °C	0.32 °C	0.5 °C	-0.36 °C	0.32 °C	2.6 °C
COc1cccc(CNc2ccc(S(=O)(=O)Nc3nc4ccccc4s3)cc2)c1O	0.16 °C	0.93 °C	0.86 °C	0.88 °C	-0.57 °C	1.13 °C
CN1CCN(c2ccc(-n3cc(-c4ccncc4OCC4CCNCC4)cn3)cc2)CC1	1.5 °C	1.21 °C	1.48 °C	-0.06 °C	0.53 °C	-0.52 °C
C=CC[C@@H]1/C=C(\C)C[C@H](C)C[C@H](OC)[C@H]2O[C@@](O)(C(=O)C(=O)N3CCCC[C@H]3C(=O)O[C@H](/C(C)=C/[C@@H]3CC[C@@H](O)[C@H](OC)C3)[C@H](C)[C@@H](O)CC1=O)[C@H](C)C[C@@H]2OC	-0.14 °C	-0.14 °C	-0.31 °C	0.01 °C	-1.81 °C	-0.2 °C
C[C@H](CCC(=O)O)[C@H]1CC[C@H]2[C@@H]3CC[C@@H]4C[C@H](O)CC[C@]4(C)[C@H]3C[C@H](O)[C@]12C	-0.07 °C	0.15 °C	0.54 °C	-0.7 °C	0.2 °C	-0.62 °C
Cc1cc(-c2ccnc(Nc3cnn(C)c3)n2)ccc1CNC(=O)N1CC(OC(C)C)C1	6.49 °C	1.31 °C	0.77 °C	0.38 °C	0.39 °C	8.06 °C
COc1ccc(-c2csc(NC(=O)[C@H]3CCCCN3S(=O)(=O)c3ccc(C)cc3)n2)cc1	0.82 °C	0.77 °C	2.05 °C	9.29 °C	-0.89 °C	0.39 °C
CC[C@H](CC(=O)O)n1c(=O)c2ncccc2n(Cc2cn(C)c3cc(C)cc(C)c23)c1=O	-0.39 °C and 0.26 °C	0.68 °C and 0.96 °C	0.28 °C and -0.08 °C	-0.11 °C and -0.78 °C	0.08 °C and 0.23 °C	-0.13 °C and 0.01 °C
c1ccc2c(c1)SCc1c-2[nH]c2ccccc12	-6.18 °C	-4.12 °C	-0.03 °C	1.83 °C	0.46 °C	-4.16 °C
COCc1nc2cnc3cc(-c4c(C)noc4C)c(OC[C@H]4CCNC4)cc3c2n1[C@H](C)c1ccccc1	0.08 °C	0.87 °C	0.07 °C	-0.83 °C	0.35 °C	-0.39 °C

Structure (SMILES)	ΔTm [1]	ΔTm [2]	ΔTm [3]	ΔTm [4]	ΔTm [5]	ΔTm [6]
CCc1nc(-c2cccc(C)c2)c(-c2ccncc2)s1	1.94 °C	-0.27 °C	3.88 °C	3.39 °C	0.28 °C	-0.09 °C
CCOc1cc(CC(=O)N[C@@H](CC(C)C)c2ccccc2N2CCCCC2)ccc1C(=O)O	-0.58 °C	0.05 °C	-0.05 °C	0.38 °C	-0.15 °C	-0.16 °C
Fc1ccc(Cl)cc1-c1nc(Nc2ccncc2)c2nccnc2n1	0.4 °C	1.19 °C	2.24 °C	0.58 °C	0.56 °C	-0.16 °C
CN(C)CCCN1c2ccccc2Sc2ccc(Cl)cc21	0.03 °C	0.8 °C	0.05 °C	-0.47 °C	0.34 °C	-0.47 °C
COc1nc2ccc([C@@](O)(c3ccccc3)C3CCN(C(C)=O)CC3)cc2c(Cl)c1Cc1ccc(-n2cccn2)cc1	-0.06 °C	-0.4 °C	-0.56 °C	-3.26 °C	0.14 °C	-0.6 °C
CC[C@H](Nc1c(C#N)c(-c2ccc(-c3cccc(C)c3F)cc2)nc2cnccc12)C(=O)O	1.4 °C	-0.67 °C	-0.79 °C	-0.59 °C	-0.11 °C	2.03 °C
O=C(Cc1ccccc1[N+](=O)[O-])Nc1ccc(-c2ccc(C(O)(C(F)(F)F)C(F)(F)F)cc2F)cc1	0.67 °C	2.11 °C	-0.86 °C	-0.71 °C	-0.87 °C	-1.59 °C
CC(C)N1CCN(Cc2cnc(-c3cc(-c4cccc5[nH]ccc45)cc4[nH]ncc34)o2)CC1	2.44 °C	0.6 °C	1.32 °C	3.63 °C	0.24 °C	4.96 °C
CN1CCC(C#N)(NC(=O)[C@@H](NC(=O)N2CCOCC2)C(C)(C)C)CC1	-0.07 °C	0.23 °C	0.3 °C	-0.75 °C	0.52 °C	-0.18 °C
CCc1nc(-c2cccc(C)c2)c(-c2ccnc(NC(=O)c3ccccc3)c2)s1	1.26 °C	-1.36 °C	4.93 °C	-1.07 °C	-0.25 °C	-1.25 °C
Cc1c(CN2CCC3(CC2)CN(c2ncnc4sc(CC(F)(F)F)cc24)C3)ccc2c1cc(C#N)n2CC(N)=O	0.27 °C	-0.01 °C	0.92 °C	0.64 °C	0.12 °C	0.16 °C
CN(c1ccc(C(F)(F)F)cc1)S(=O)(=O)c1ccc(C(=O)Nc2nc(-c3ccccn3)cs2)cc1	7.05 °C	10.4 °C	5.15 °C	13.4 °C	1.92 °C	9.24 °C
CC(C)c1nc2c(c3c1[C@H](c1ccc(C(F)(F)F)cc1)OC31CCOCC1)[C@H](O)CC(C)(C)C2	-0.1 °C	-0.68 °C	-0.53 °C	-1.62 °C	-0.14 °C	-0.26 °C
CCCCC[C@@](C)(O)/C=C/[C@H]1C(=O)CC(O)C1C/C=C\CCCC(=O)O (stereo not given in full)	-0.65 °C	0.16 °C	-0.52 °C	0.15 °C	-0.04 °C	-0.74 °C
O=C(O)C[C@H]1CC[C@H](c2ccc(NC(=O)c3nnc(Nc4ccc(F)c(F)c4)o3)cc2)CC1	-0.04 °C	0.24 °C	-0.9 °C	-0.67 °C	-2.59 °C	0.92 °C
CC[C@@H](C(=O)OC)n1c(=O)c2ccccc2n(Cc2cn(C)c3cccc(C)c23)c1=O	-0.76 °C	0.06 °C	0.32 °C	-0.47 °C	0.23 °C	-0.05 °C
Cc1ccc(NC(=O)c2ccc(CN3CC[C@H](N(C)C)C3)c(C(F)(F)F)c2)cc1Nc1nccc(-c2cncnc2)n1	17.6 °C	0.7 °C	0.73 °C	0.08 °C	0.9 °C	0.26 °C
CS(=O)(=O)NCC[C@H](NC(=O)c1cncc2c1cnn2-c1ccc(F)cc1)c1ccnc(S(C)(=O)=O)c1	-0.12 °C	-0.17 °C	0.57 °C	-1.34 °C	0.26 °C	0.06 °C
O=C(O)CCCCN(CCc1ccccc1OCc1ccc(CCc2ccccc2)cc1)Cc1ccc(C(=O)O)cc1	-0.26 °C	0.13 °C	-0.05 °C	-0.16 °C	-0.08 °C	-0.23 °C
N=C(N)Nc1cc(C2CCNCC2)cc(C(F)(F)F)c1	0.05 °C	0.64 °C	0.15 °C	-0.15 °C	0.15 °C	-0.12 °C
C=CC(=O)Nc1cccc(C)c1Nc1ncc2cc(-c3c(Cl)c(OC)cc(OC)c3Cl)ccc2n1	0.49 °C	0.87 °C	0.34 °C	-1.24 °C	-3.69 °C	-2.08 °C
CCNC(=O)c1ccc2c(c1)NC(=O)/C2=C(\Nc1ccc(CN(C)C)cc1)c1ccccc1	3.61 °C and 1.55 °C	0.83 °C and 0.42 °C	0.37 °C and -0.02 °C	0.19 °C and -0.61 °C	0.2 °C and 0.17 °C	1.4 °C and 0 °C
CCCN1C(=O)c2ccc(Cl)cc2Nc2ncccc21	0.81 °C	0.95 °C	0.61 °C	0.22 °C	0.22 °C	1.35 °C
N#CC[C@H](C1CCCC1)n1cc(-c2ncnc3[nH]ccc23)cn1	3.71 °C	1.43 °C	2.02 °C	4.04 °C	0.74 °C	5.6 °C
CC(C)NC(=O)[C@H]1CCC[C@H]1Nc1nc(Nc2ccc(C(=O)N(C)C3CCN(C)CC3)cc2)ncc1Cl	10.3 °C and 6.45 °C	1.23 °C and 1.13 °C	0.47 °C and 0.12 °C	0.76 °C and -0.38 °C	0.47 °C and 0.79 °C	15.7 °C and 14.3 °C
